Hit rate of the full screen: of about 71,000 compounds, about 1,400 (2%) were called active. Roughly 3% stayed inconclusive and do not appear here. Calls follow the shape of the dose curve; as a rule, active = well fitted curve in the direction sought with a large enough effect; inconclusive = small, poorly fitted or top-dose-only effect; inactive = no such curve, though single readings can be large or run the other way. The full list was thinned out, with actives kept by preference.
These compounds were tested against Microtubule-associated protein tau (Homo sapiens) (UniProt P10636) (assay: qHTS Assay for Tau Filament Binding). Conditions: recombinant tau filaments, thioflavin S fluorescence, 15 h, filaments grown with octadecylsulfate alongside compound; series mostly up to 57.1 µM; activity change, negative = inhibition: at the top concentration.
Chain of Microtubule-associated protein tau (Homo sapiens) (P10636 whole entry, looked up): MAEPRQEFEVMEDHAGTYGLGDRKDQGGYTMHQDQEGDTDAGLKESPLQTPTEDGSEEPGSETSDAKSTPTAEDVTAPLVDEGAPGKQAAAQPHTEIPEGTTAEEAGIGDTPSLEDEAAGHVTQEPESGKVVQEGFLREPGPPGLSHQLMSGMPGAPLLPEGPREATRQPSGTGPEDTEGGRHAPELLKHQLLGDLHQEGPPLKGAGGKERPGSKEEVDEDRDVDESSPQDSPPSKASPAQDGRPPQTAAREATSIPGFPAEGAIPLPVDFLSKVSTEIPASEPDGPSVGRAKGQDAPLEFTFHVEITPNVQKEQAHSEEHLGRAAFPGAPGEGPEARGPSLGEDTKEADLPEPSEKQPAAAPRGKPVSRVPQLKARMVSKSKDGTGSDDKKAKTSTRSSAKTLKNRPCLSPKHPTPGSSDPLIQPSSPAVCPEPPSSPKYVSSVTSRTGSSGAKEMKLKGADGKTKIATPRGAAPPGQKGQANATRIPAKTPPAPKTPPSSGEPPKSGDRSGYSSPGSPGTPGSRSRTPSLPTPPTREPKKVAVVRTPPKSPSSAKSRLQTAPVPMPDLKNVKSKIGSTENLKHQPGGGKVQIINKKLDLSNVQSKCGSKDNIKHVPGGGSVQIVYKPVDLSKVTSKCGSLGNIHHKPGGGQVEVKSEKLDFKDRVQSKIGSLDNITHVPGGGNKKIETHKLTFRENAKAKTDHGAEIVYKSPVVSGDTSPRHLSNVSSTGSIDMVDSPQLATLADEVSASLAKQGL
Source text: NIH Molecular Libraries Screening Centers Network [MLSCN]
NIH Chemical Genomics Center [NCGC]
Assay Provider: Jeffrey A. Kuret, Ohio State University
Tau monomers form filaments in vitro in the presence of anionic detergents or fatty acids. The dye Thioflavine S (ThS) binds to tau filaments and upon binding, increases in fluorescence several fold. Small molecules that displace ThS binding or prevent filament binding are identified by a reduction in ThS fluorescence. This assay used histidine-tagged, recombinant human tau protein containing the products of exons 2, 3, and 10 that was provided by Jeff Kuret, Ohio State University. To form filaments, 1 uM tau was incubated with 30 uM sodium octadecylsulfate (ODS) in reagent buffer (10 uM thioflavine S, 5 mM 1,4-dithioerythreitol (DTT), 100 mM sodium chloride, 10 mM HEPES pH 7.4) for 15 hrs at 37 C.
NCGC Assay Protocol Summary:
Assay Steps. Two uL/well of 2 uM tau in reagent buffer (10 uM thioflavine S, 5 mM DTT, 100 mM sodium chloride, 10 mM HEPES pH 7.4) was dispensed into solid black 1536-well plates. Twenty-three nL compound was transferred to the assay plate after which 2 uL/well of 60 uM ODS in reagent buffer was dispensed for a final assay volume of 4 uL /well. Following 15 hours of incubation at 37 C, fluorescence was detected by an Envision (Perkin Elmer) using 450/8 nm excitation and 510/23 nm emission.
Keywords: NIH Roadmap, MLSCN, MLI, MLSMR, qHTS, NCGC, Alzheimer's disease, Neurofibrillary lesions, tau, tubulin assembly, microtubule stability, cytoskeletal integrity, fibrillization, thioflavin dyes, Amyloidgenic
% is scaled to controls: 0 for no effect and ±100 for the full control effect; potency is read from the fitted curve at half-maximal effect.
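Also: actives lower thioflavin S fluorescence by blocking filaments or displacing dye.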

SMILES	activity change, negative = inhibition	Potency
CCOc1ccc(-c2cn(S(=O)(=O)c3cccc4nsnc34)nc2N)cc1	–	25.1 µM (active)
O=C1C(c2[nH]c3ccccc3c2O)=Nc2ccccc21	-20% (inactive)	–
CCOC(=O)Cn1c2c(c(-c3ccccc3OC)cc1=O)CCCC2	0.5% (inactive)	–
CCCc1cc(=O)[nH]c(SCc2ccc(C#N)cc2)n1	2.2% (inactive)	–
CC(=O)OCC(COC(C)=O)OC(C)=O	-6.1% (inactive)	–
CN(C)C(=O)/N=N\C(=O)N(C)C	-7.5% (inactive)	–
CCCCCCc1ccc(O)cc1O	-23.7% (inactive)	–
COc1cc([C@H]2c3cc4c(cc3[C@@H](O[C@@H]3O[C@H]5CO[C@@H](C)O[C@]5(O)C[C@H]3O)[C@@H]3COC(=O)[C@H]23)OCO4)cc(OC)c1O	0.5% (inactive)	–
COCCn1c(=O)[nH]c2cc(C(=O)NCc3cccnc3)ccc2c1=O	6.2% (inactive)	–
C1CCC2OC2C1 (stereo not given)	2.7% (inactive)	–
CCC1(C)Cc2c(sc3nc4n(c(=O)c23)CCCS4)CO1 (stereo not given)	-15.1% (inactive)	–
Cc1cccn2c(=O)c3cc(C#N)c(=O)n(CCCN4CCOCC4)c3nc12	2.6% (inactive)	–
O=C(NCc1ccco1)c1cccn2c(=O)c3cc(Br)ccc3nc12	–	25.1 µM (active)
COC(=O)c1ccc(C(NC(=O)OCc2ccccc2)/C(C)=C/[C@@H](C)C(=O)NCc2cc(C)on2)cc1 (stereo not given in full)	-4.6% (inactive)	–
CCN(CC)C(=O)c1sc(NC(=O)c2ccco2)c(C#N)c1C	5.3% (inactive)	–
COC(=O)C1=C(C)NC(=O)NC1/C=C/c1ccccc1 (stereo not given)	11.1% (inactive)	–
COc1cccc(Cn2c(=O)c(C)nc3cnc(Oc4ccccc4)nc32)c1	-14.4% (inactive)	–
Cc1cc(=O)oc(C)c1C(=O)Nc1cnc2ccccc2c1	288% (inactive)	–
CC(C)CSC[C@@H]1O[C@H](n2cnc3c(N)nccc32)[C@H](O)[C@@H]1O	-0.6% [at 11.4 µM] (inactive)	–
CC(=O)N1CCC2(CC1)CCN(c1ccncc1)CC2	5.9% (inactive)	–
COc1ccc(C(=O)N/N=C2/C(=O)c3c(C)cc(C)cc3CC2(C)C)cc1	–	5.01 µM (active)
CCN1C(=O)c2cccc3c(N)ccc1c23	–	25.1 µM (active)
O=C(CN1CCN(c2ccc(F)cc2)CC1)Nc1cccc(C(F)(F)F)c1	-3.8% (inactive)	–
C[C@H](CCC(=O)O)[C@H]1CC[C@@H]2[C@H]3CC[C@H]4C[C@H](O)CC[C@@]4(C)[C@@H]3CC[C@@]21C	11.3% [at 11.4 µM] (inactive)	–

SMILES	activity change, negative = inhibition	Potency
CCCC[C@H]1C(=O)N(c2ccccc2)N(c2ccc(O)cc2)C1=O	-14.5% [at 25.6 µM] (inactive)	–
COC(=O)CCCCCN1C(=O)NC(c2ccc(-c3ccccc3)cc2)C(C(=O)OCc2ccccc2)=C1C (stereo not given)	-3.4% (inactive)	–
COc1ccc(N=Cc2c(O)[nH]c3ccccc23)cc1OC	–	12.6 µM (active)
N=C(CC(=O)Nc1ccccn1)c1ccccc1	-2.3% [at 11.4 µM] (inactive)	–
COc1ccc(CNC(=O)c2cc3c(=O)n4ccccc4nc3n(CC3CCCO3)c2=N)cc1 (stereo not given)	–	2.51 µM (active)
C#CCCCCCCCCCCCCCCCC(=O)O	–	31.6 µM (active)
O=[n+]1c2c(n([O-])c3cc(Br)ccc31)CCC2	–	25.1 µM (active)
O=C(CSc1nnc(-c2ccco2)o1)NCC(=O)c1ccccc1	-5.7% (inactive)	–
O=C(O)[C@H](CCc1ccccn1)c1ccccc1	-5.3% [at 11.4 µM] (inactive)	–
COCCNc1ncnc2ccc(-c3ccccc3CN(C)C)cc12	4.2% (inactive)	–
COCCn1c(=O)c(-c2cc(F)cc(F)c2)nc2cnc(N3CCNCC3)nc21	–	3.16 µM (active)
COC(=O)C1=C(C)NC2=C(C(=O)c3ccccc32)C1c1ccc(-c2ccc(C(=O)O)cc2)o1 (stereo not given)	–	25.1 µM (active)
CNc1nc(-c2ccccc2OC)nc2ccccc12	–	12.6 µM (active)
COC(=O)CCNc1ccc2c(c1)OCCO2	1.2% (inactive)	–
Cc1ccc(Nc2cc(=O)n(C3CCCCC3)c(=O)[nH]2)cc1C	–	inactive
COC(=O)c1ccc2c(=O)n(CC3CCCO3)c(=S)[nH]c2c1 (stereo not given)	6.1% (inactive)	–
CC(=O)N1CCN(c2ccc(NCc3ccc(C(C)C)cc3)cc2)CC1	–	25.1 µM (active)
CCCC(=O)Nc1ccc2c(c1)nc1n2CCSC1	-16.2% (inactive)	–
c1ccc(-c2oc3ncnc(N4CCOCC4)c3c2-c2ccccc2)cc1	1.3% (inactive)	–
COc1ccc(Cc2nnc(NS(=O)(=O)Cc3ccccc3)s2)cc1	-0.8% (inactive)	–
COC(=O)N1CCC2(CCCN(c3ccncc3)C2)CC1	19.9% (inactive)	–
N#Cc1nc(N)nc(N(c2ccccc2)c2ccccc2)n1	–	7.94 µM (active)
CCOC(=O)CSc1nc2c(sc(=S)n2CCc2ccccc2)c(=O)n1Cc1ccco1	98.7% (inactive)	–
Cc1ccc(C2CC(c3cccc(Br)c3)n3nc(N)nc3N2)cc1 (stereo not given)	-30% (inactive)	–

SMILES	activity change, negative = inhibition	Potency
Cc1nn(C(=O)c2ccoc2C)c(N)c1-c1ccccc1	-16.2% (inactive)	–
O=c1nc(N2CCOCC2)nc2n1CCO2	-11.4% (inactive)	–
CC(Sc1nc2ccccc2c(=O)n1Cc1ccco1)C(=O)c1ccccc1 (stereo not given)	14.2% (inactive)	–
O=C(Cl)c1ccccc1[N+](=O)[O-]	8% (inactive)	–
CCCC1CC(C)(C(=O)Cn2[nH]c(=O)ccc2=O)OC1=O (stereo not given)	0% (inactive)	–
Cc1nn2c3cc(N4CCOCC4)ccc3nc2c2ccccc12	–	12.6 µM (active)
COc1cc(-c2nn3c(-c4cccc(C)c4)nnc3s2)cc(OC)c1OC	38.8% (inactive)	–
C=CCOC(=O)COCCC(C)C	13.7% (inactive)	–
COCCCn1c2nc3ccccc3nc2c2c(=O)n(Cc3ccc(Cl)cc3)c(C)nc21	13.7% (inactive)	–
O=C(CSc1nc2[nH]ncc2c(=O)n1-c1ccccc1)N1CCCc2ccccc21	13.4% (inactive)	–
c1cnn(-c2cc(N3CCOCC3)ncn2)c1	-1.2% (inactive)	–
Cc1cccc(C(=O)O)c1	0.9% (inactive)	–
N#Cc1c(N)sc2c1CCN(C(=O)OCc1ccccc1)C2	–	15.8 µM (active)
CCC(C)(C)n1nnnc1C(c1ccccc1OC)N1CCSCC1 (stereo not given)	-8.9% (inactive)	–
Nc1cc(=O)nc(SCc2ccccc2)n1Cc1ccco1	-10.8% (inactive)	–
Cn1cccc1C(=O)N1CCC2(CC1)CN(c1cccc(-c3ccccc3)c1)C2	-8.2% (inactive)	–
CCSc1ncnc2c(C#N)c3n(c12)CCCCC3	11.1% (inactive)	–
Cc1nc2c(c(=O)n1Cc1ccco1)c1nc3ccccc3nc1n2Cc1ccccc1	–	15.8 µM (active)
CC1=Nn2c(nnc2-c2ccccc2)SC1	1.3% (inactive)	–
COc1ccccc1-c1cc(NCc2cccs2)ncn1	-0.6% (inactive)	–
CN(C)CCSc1nc(N)c2c3c(sc2n1)COC(C)(C)C3	–	12.6 µM (active)
COCCNc1cc(-c2c(C)noc2C)ncn1	-2.4% (inactive)	–
